From PubChem BioAssay
The source made the active and inactive calls.

Tests used:
[1] = small molecules captured by biotinylated probe aFSTL3 – biochemical, small-molecule microarray, fluorescence 635/667, stem cell growth factor project, primary screen (AID 1064); settings: higher = more signal;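 also: measures binding of the biotinylated anti-FSTL3 antibody to printed compounds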
[2] = binders from COS7 lysate, DM2A8 probe, primary screen, torsin A project, cell lysate, small-molecule microarray, fluorescence 635/667 (AID 1065); settings: higher = more signal, COS7 lysate expressing mutant human TOR1A
[3] = small molecules captured by biotinylated probe aFGF2 – biochemical, small-molecule microarray, fluorescence 635/667, stem cell growth factor project, primary screen (AID 1067); settings: higher = more signal;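 also: measures binding of biotinylated aFGF2 protein to printed compounds on slides; z-score merges feature fluorescence and signal-to-noise across triplicate slides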
[4] = small molecules captured by biotinylated probe aFGF10 – biochemical, small-molecule microarray, fluorescence 635/667, stem cell growth factor project, primary screen (AID 1071); settings: higher = more signal;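 also: score merges 667 nm spot intensity and signal to noise from triplicate slides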
[5] = target: Neurogenic locus notch homolog protein 2 (Homo sapiens) (UniProt Q04721); test: small molecules binding Notch2 protein – biochemical, small-molecule microarray, 635 nm fluorescence, stem cell growth factors, primary screen (AID 1073); settings: higher = more signal
Sequence of Neurogenic locus notch homolog protein 2 (Homo sapiens) (Q04721 whole entry, looked up, canonical isoform): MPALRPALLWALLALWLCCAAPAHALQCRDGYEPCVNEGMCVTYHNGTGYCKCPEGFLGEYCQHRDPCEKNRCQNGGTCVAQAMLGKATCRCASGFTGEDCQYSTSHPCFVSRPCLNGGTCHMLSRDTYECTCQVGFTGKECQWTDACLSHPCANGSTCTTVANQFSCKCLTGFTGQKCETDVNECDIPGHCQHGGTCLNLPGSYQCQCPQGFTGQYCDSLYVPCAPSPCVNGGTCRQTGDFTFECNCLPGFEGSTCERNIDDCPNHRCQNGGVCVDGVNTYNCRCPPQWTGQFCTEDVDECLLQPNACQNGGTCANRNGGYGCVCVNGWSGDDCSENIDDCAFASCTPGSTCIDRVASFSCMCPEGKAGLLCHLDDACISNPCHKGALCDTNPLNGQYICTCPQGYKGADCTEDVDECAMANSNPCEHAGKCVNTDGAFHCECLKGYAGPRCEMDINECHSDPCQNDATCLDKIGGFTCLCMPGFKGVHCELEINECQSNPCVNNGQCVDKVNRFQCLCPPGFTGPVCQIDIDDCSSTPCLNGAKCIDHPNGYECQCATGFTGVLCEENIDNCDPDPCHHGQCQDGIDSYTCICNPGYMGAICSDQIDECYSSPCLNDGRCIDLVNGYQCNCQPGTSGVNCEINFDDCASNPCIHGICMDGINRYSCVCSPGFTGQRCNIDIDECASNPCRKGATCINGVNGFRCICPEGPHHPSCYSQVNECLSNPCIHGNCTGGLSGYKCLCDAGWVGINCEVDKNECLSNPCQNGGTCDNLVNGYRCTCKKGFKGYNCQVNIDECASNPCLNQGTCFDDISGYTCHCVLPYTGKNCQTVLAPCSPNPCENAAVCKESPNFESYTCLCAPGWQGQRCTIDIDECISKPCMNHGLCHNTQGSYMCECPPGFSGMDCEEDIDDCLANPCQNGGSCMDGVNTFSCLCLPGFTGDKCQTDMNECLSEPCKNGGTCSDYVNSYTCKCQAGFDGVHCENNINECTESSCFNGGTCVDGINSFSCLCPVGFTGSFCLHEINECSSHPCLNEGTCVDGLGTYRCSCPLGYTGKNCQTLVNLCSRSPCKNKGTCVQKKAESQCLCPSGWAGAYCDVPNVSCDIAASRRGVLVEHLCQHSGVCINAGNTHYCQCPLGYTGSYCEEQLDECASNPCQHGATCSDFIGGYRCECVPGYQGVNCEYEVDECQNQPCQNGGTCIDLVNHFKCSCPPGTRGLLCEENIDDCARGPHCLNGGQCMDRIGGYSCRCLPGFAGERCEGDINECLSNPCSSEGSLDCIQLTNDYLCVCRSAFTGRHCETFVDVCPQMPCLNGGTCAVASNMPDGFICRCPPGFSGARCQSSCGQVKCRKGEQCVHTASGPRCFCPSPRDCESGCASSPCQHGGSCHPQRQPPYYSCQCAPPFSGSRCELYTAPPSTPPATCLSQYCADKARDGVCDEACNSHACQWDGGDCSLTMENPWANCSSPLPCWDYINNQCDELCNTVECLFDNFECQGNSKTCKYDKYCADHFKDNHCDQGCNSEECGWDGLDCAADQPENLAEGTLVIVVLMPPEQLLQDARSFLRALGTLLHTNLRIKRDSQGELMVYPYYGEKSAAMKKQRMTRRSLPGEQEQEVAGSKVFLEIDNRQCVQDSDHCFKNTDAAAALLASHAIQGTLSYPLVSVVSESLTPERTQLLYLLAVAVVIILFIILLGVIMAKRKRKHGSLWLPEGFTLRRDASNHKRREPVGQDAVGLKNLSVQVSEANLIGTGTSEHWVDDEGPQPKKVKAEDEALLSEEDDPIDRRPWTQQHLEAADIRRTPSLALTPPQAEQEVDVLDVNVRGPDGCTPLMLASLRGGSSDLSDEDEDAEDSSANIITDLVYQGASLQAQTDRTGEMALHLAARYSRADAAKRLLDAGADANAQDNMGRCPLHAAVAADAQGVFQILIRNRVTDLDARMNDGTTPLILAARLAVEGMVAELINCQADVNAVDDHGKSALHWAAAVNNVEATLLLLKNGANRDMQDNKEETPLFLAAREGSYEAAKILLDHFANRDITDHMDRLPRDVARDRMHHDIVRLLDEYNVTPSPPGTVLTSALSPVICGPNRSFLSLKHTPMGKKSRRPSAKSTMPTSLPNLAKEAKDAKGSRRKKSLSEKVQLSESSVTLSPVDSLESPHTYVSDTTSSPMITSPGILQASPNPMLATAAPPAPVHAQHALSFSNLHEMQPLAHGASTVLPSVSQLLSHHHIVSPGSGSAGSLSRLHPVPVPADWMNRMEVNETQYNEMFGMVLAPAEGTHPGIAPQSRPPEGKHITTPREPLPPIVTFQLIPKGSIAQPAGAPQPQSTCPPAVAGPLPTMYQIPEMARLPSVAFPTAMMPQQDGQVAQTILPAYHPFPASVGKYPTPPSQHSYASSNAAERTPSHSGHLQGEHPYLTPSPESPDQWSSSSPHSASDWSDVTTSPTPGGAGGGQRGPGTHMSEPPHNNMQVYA

[6] = target: Pro-neuregulin-1, membrane-bound isoform (Homo sapiens) (UniProt Q02297); test: small molecules binding neuregulin-1 protein – biochemical, small-molecule microarray, fluorescence 635/667, psychiatric disease protein project, primary screen (AID 1075); settings: NRG1 binding, 635 nm fluorescence, higher = more signal;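 also: score combines 667 nm spot fluorescence with signal to noise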
[7] = tested on: Neuregulin-1 EGF-like domain; test: small molecules binding NRG1 EGF domain – biochemical, small-molecule microarray, 635 nm fluorescence, primary screen (AID 1081); settings: higher = more signal;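 also: binding of the protein to compounds printed on small-molecule microarray slides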
[8] = FRG1 expression reporter modulators in myotubes – cell-based, C2C12 myotubes, firefly/Renilla luciferase, luminescence, FRG1 inhibition for FSHD, primary screen (AID 1084); settings: FRG1 promoter luciferase, higher = more signal, called active from +8 up or from −8 down
[9] = small molecules captured by biotinylated probe aFST – biochemical, small-molecule microarray, fluorescence 635/667, stem cell growth factor project, primary screen (AID 1086); settings: higher = more signal;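 also: score merges 667 nm fluorescence with signal-to-noise of each printed compound spot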
[10] = binders of probe aHhip on microarray, primary screen, stem cell growth factor project, biochemical, small-molecule microarray, fluorescence 635/667 (AID 1087); settings: higher = more signal;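 also: score merges spot fluorescence at 667nm with spot signal to noise ratio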
[11] = tested on: PRMT1 (protein arginine N-methyltransferase 1); test: small molecules binding arginine methyltransferase PRMT1 – biochemical, small-molecule microarray, 635 nm fluorescence, primary screen (AID 1088); settings: higher = more signal;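 also: binding of Prmt1 protein to compounds spotted on small-molecule microarray slides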
[12] = growth effects on S. cerevisiae YJM789 – YJM789 clinical isolate, OD600, 24 h, basal, primary screen (AID 1089); settings: higher = more signal, called active from +8 up or from −8 down;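 also: growth of clinical yeast isolate S. cerevisiae YJM 789 seeded 1000 cells per well; test concentration not given here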
[13] = S. pombe growth modifiers, basal conditions – strain 972, OD600, 24 h, no modulator, primary screen (AID 1090);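 also: basal condition with compound alone and no growth modifier present; test concentration not given here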; settings: S. pombe 972 growth, higher = more signal, called active from +8 up or from −8 down
[14] = budding yeast growth modifiers under rapamycin – strain BY4716, OD600, 96 h, primary screen (AID 1091); also: test concentration not given here; settings: S. cerevisiae BY4716 + rapamycin, higher = more signal, called active from +8 up or from −8 down
[15] = target: Torsin-1A-interacting protein 2 (Homo sapiens) (UniProt Q8NFQ8); test: small molecules binding lysate-expressed LULL1 – cell lysate, human LULL1 lysate, 635/667 nm fluorescence, primary screen (AID 1092); settings: small-molecule microarray, hLULL1 lysate binding, 635 nm fluorescence; higher = more signal;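 also: probe is lysate of COS7 cells overexpressing human LULL1; score merges per-feature 667 nm fluorescence with signal-to-noise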
[16] = optical density change of DRC41 E. coli – strain DRC41, OD650, 24 h, E. coli filamentation project, primary screen (AID 1093);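 also: MC1000 strain lacking acrAB efflux and sulA so SOS filamentation is blocked; test concentration not given here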; settings: E. coli DRC41 growth, higher = more signal, called active from +8 up or from −8 down
[17] = probe aLefty2 binding to arrayed compounds – biochemical, biotinylated probe, 635/667 nm fluorescence, primary screen (AID 1094); settings: small-molecule microarray, higher = more signal;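 also: score merges spot fluorescence near 667 nm with spot signal-to-noise ratio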
[18] = tested on: Noggin (protein binding on small-molecule microarray); test: small molecules binding Noggin protein – biochemical, 635/667 nm fluorescence, primary screen (AID 1095); settings: 635 nm fluorescence, higher = more signal;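 also: score merges 667 nm feature fluorescence with signal to noise over triplicate slides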
[19] = target: Neurogenic locus notch homolog protein 3 (Homo sapiens) (UniProt Q9UM47); test: small molecules binding NOTCH3 protein – biochemical, 635/667 nm fluorescence, primary screen (AID 1096); settings: small-molecule microarray, 635 nm fluorescence, higher = more signal
Sequence of Neurogenic locus notch homolog protein 3 (Homo sapiens) (Q9UM47 whole entry, looked up): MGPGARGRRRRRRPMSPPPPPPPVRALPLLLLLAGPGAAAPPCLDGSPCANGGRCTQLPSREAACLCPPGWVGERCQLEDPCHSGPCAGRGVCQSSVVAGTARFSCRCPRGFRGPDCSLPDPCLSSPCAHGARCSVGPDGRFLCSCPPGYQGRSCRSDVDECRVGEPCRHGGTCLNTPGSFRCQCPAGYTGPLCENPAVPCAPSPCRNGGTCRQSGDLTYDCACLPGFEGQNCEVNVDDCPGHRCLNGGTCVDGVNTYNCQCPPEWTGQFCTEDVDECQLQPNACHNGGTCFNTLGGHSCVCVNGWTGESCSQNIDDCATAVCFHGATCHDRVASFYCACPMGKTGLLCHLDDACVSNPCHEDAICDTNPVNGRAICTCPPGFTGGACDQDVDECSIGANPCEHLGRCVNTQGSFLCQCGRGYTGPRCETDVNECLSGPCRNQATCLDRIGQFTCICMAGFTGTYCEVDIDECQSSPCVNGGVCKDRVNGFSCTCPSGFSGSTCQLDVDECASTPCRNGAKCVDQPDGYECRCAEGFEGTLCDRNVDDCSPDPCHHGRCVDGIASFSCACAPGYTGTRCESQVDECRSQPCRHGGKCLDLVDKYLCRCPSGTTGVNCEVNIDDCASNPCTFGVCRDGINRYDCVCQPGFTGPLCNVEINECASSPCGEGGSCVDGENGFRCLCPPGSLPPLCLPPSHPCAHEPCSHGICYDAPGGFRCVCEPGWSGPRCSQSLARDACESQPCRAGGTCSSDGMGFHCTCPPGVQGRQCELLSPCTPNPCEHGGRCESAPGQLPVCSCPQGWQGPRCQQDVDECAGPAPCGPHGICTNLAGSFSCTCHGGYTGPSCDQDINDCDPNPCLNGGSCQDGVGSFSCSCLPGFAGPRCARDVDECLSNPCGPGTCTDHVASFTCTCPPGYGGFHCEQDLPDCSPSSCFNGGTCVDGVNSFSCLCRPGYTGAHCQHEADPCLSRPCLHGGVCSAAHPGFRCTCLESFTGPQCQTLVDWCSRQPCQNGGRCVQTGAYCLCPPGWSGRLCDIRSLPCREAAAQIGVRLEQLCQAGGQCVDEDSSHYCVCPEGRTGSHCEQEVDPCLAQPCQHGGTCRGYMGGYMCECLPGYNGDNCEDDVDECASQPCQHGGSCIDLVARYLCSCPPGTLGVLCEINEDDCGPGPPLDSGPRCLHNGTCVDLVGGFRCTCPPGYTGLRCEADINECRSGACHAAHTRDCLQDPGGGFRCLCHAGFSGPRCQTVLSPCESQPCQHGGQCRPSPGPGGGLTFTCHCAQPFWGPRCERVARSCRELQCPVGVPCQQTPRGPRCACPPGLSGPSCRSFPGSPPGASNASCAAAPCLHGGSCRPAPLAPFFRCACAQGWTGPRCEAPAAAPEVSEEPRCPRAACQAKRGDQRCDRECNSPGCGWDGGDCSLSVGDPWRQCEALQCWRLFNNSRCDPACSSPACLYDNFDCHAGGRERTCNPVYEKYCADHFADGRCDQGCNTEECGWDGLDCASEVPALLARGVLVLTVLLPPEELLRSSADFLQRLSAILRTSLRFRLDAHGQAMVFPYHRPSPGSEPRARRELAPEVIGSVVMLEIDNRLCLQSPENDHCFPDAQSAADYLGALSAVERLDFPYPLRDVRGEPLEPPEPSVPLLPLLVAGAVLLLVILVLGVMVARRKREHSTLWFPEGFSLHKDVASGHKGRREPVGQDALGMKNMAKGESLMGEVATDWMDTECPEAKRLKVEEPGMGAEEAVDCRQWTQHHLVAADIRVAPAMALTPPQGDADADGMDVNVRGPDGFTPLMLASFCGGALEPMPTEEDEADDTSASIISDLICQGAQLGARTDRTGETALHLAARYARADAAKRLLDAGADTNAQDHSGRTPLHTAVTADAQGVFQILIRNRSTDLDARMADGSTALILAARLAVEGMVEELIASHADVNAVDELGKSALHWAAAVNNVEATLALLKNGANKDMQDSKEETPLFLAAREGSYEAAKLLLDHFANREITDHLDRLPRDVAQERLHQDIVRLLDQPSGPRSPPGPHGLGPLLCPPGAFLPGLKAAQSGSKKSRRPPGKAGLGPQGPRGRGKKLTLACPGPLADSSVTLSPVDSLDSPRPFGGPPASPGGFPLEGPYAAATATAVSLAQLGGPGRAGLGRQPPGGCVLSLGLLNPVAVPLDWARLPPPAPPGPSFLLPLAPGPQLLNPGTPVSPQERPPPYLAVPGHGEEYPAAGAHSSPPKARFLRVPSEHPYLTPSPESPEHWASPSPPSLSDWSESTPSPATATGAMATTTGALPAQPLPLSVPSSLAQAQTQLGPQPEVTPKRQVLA

[20] = probe aEGFR binding to arrayed compounds – biochemical, biotinylated probe, 635/667 nm fluorescence, primary screen (AID 1097); settings: small-molecule microarray, higher = more signal;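 also: probe is a biotinylated anti-EGFR antibody binding compounds printed on slides; score combines fluorescence near 667 nm and signal to noise of each spot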

With `COc1ccc(O[C@H]2C=C[C@@H](c3ccccc3)O[C@@H]2CON=C(C)CCN2CCc3nc(-c4ccccc4)c(-c4ccccc4)cc3C2)cc1` the composite z-score [1] was -0.311, the composite z-score [2] was 0.183 and the composite z-score [3] was -0.0909. It also gave a composite z-score [4] of -0.631, a composite z-score [5] of -0.167 and a composite z-score [6] of 0.617. The composite z-score [7] was -0.0088, the z-score [8] was 0.282 (inactive) and the composite z-score [9] was 0.371. The composite z-score [10] was 0.136, the composite z-score [11] was 0.307 and the z-score [12] was 0.549 (inactive). For the same compound, the z-score [13] was -0.513 (inactive), the z-score [14] was -2.92 (inactive) and the composite z-score [15] was 0.607. For the same compound, the z-score [16] was 0.669 (inactive), the composite z-score [17] was -0.148 and the composite z-score [18] was 0.111. It also gave a composite z-score [19] of -0.183 and a composite z-score [20] of -0.133.

`CC(C)CON=C1C[C@@H](O)[C@@H](O)[C@@H]2[C@@H]3C(=O)N(C(C)(C)C)C(=O)[C@@H]3CC[C@H]12` showed a composite z-score [1] of 1.33, a composite z-score [2] of 0.275 and a composite z-score [3] of -0.133. For the same compound, the composite z-score [4] was -0.136, the composite z-score [5] was -0.681 and the composite z-score [6] was 0.414. The composite z-score [7] was -0.099, the z-score [8] was -0.392 (inactive) and the composite z-score [9] was -0.142. For the same compound, the composite z-score [10] was -0.21, the composite z-score [11] was 0.829 and the z-score [12] was -0.318 (inactive). The z-score [13] was 0.674 (inactive), the z-score [14] was 0.0851 (inactive) and the composite z-score [15] was 1.96. The z-score [16] was 0.573 (inactive), the composite z-score [17] was 0.0577 and the composite z-score [18] was -0.316. For the same compound, the composite z-score [19] was -0.562 and the composite z-score [20] was -0.0966.

`COc1ccc(O[C@@H]2[C@H](O)CO[C@H]2C=Cc2ccccc2)cc1` gave a composite z-score [1] of -0.323, a composite z-score [2] of 0.26 and a composite z-score [3] of -0.113. It also gave a composite z-score [4] of 0.649, a composite z-score [5] of -0.625 and a composite z-score [6] of 0.0515. The composite z-score [7] was -0.839, the z-score [8] was -1.39 (inactive) and the composite z-score [9] was -0.367. The composite z-score [10] was -0.0994, the composite z-score [11] was 0.619 and the z-score [12] was -2.63 (inactive). For the same compound, the z-score [13] was -3.17 (inactive), the z-score [14] was -0.856 (inactive) and the composite z-score [15] was 0.108. The z-score [16] was 0.473 (inactive), the composite z-score [17] was -0.214 and the composite z-score [18] was 0.146. The composite z-score [19] was -0.167 and the composite z-score [20] was -0.148.

In the case of `COc1ccc(O[C@H]2C=C[C@@H](c3ccccc3)O[C@@H]2COC(=O)CCC(C)=NO[C@@H]2O[C@H](COC(C)=O)[C@@H](OC(C)=O)[C@H](OC(C)=O)[C@H]2OC(C)=O)cc1`, the composite z-score [1] is reported as -0.468, the composite z-score [2] is reported as 0.135 and the composite z-score [3] is reported as -0.152. For the same compound, the composite z-score [4] was 0.608, the composite z-score [5] was 0.424 and the composite z-score [6] was -0.0533. For the same compound, the composite z-score [7] was 0.929, the z-score [8] was 1.09 (inactive) and the composite z-score [9] was 0.247. For the same compound, the composite z-score [10] was -0.236, the composite z-score [11] was 1.44 and the z-score [12] was 1.2 (inactive). For the same compound, the z-score [13] was 1.03 (inactive), the z-score [14] was 0.865 (inactive) and the composite z-score [15] was 0.727. The z-score [16] was 0.271 (inactive), the composite z-score [17] was -0.253 and the composite z-score [18] was 0.749. It also gave a composite z-score [19] of 1.1 and a composite z-score [20] of -0.0271.

For `CCOC(=O)[C@H](Cc1ccccc1)NC(=O)CCC1CC(OC(=O)NCc2cccc3ccccc23)CC2(CCCC(COC(=O)NCc3cccc(C(F)(F)F)c3)O2)O1` (stereo not given in full), the composite z-score [1] was -0.223, the composite z-score [2] was -0.549 and the composite z-score [3] was -0.0934. For the same compound, the composite z-score [4] was 0.19, the composite z-score [5] was 0.211 and the composite z-score [6] was 0.567. For the same compound, the composite z-score [7] was 0.74, the z-score [8] was -1.05 (inactive) and the composite z-score [9] was -0.143. For the same compound, the composite z-score [10] was -0.0645, the composite z-score [11] was 0.176 and the z-score [12] was 0.655 (inactive). For the same compound, the z-score [13] was 0.611 (inactive), the z-score [14] was 1.67 (inactive) and the composite z-score [15] was 1.48. The z-score [16] was -0.353 (inactive), the composite z-score [17] was -0.217 and the composite z-score [18] was 0.0178. The composite z-score [19] was 0.212 and the composite z-score [20] was -0.114.

Compound `CCN1C(=O)[C@H]2[C@H]3[C@H](O)[C@H](O)CC(=O)[C@H]3CC[C@H]2C1=O` has a composite z-score [1] of -0.652, a composite z-score [2] of 0.481 and a composite z-score [3] of -0.0566. It also gave a composite z-score [4] of 0.39, a composite z-score [5] of 0.132 and a composite z-score [6] of 0.298. The composite z-score [7] was 0.81, the z-score [8] was 0.276 (inactive) and the composite z-score [9] was 0.0722. For the same compound, the composite z-score [10] was 0.0373, the composite z-score [11] was 0.288 and the z-score [12] was -0.955 (inactive). For the same compound, the z-score [13] was -0.38 (inactive), the z-score [14] was -0.18 (inactive) and the composite z-score [15] was 0.718. The z-score [16] was 0.759 (inactive), the composite z-score [17] was -0.228 and the composite z-score [18] was 0.675. For the same compound, the composite z-score [19] was 0.386 and the composite z-score [20] was -0.0989.
